PubChem BioAssay (NCATS)
Results filed as inconclusive are left out. Where a call stands in place of a potency, no number is given. Values without a mark were called inactive. Active and inactive are the calls of the source. Unless noted, calls follow the shape of the dose curve; as a rule, active = well fitted curve in the direction sought with a large enough effect; inconclusive = small, poorly fitted or top-dose-only effect, or another doubt; inactive = no such curve, though single readings can be large; an effect the other way counts as inactive or inconclusive.

Assays:
[1] = qHTS for Inhibitors of Plasmodium falciparum (DD2) proliferation (AID 504314);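 also: parasite DNA measured by SYBR Green fluorescence after red cell lysis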
How it was run: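 SYBR Green DNA-fluorescence growth assay: infected RBCs at 0.3% parasitemia, 2.5% hematocrit, 72 h compound exposure, 37C, 5% CO2; overnight lysis with dye at RT; normalized to 0.29 uM artemisinin and vehicle.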

[2] = qHTS for Inhibitors of Plasmodium falciparum (CP250) proliferation (AID 504320)
How it was run: (§1)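 Parasite growth measured as SYBR Green DNA fluorescence (ex 485, em 535 nm) after overnight lysis following 72 h culture at 37 °C, 0.3% parasitemia, 2.5% hematocrit. Values normalized against DMSO and 0.29 uM artemisinin controls, with plate-stack correction.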

[3] = molecular target: Atrial natriuretic peptide receptor 1 (Homo sapiens) (UniProt P16066); test: Natriuretic polypeptide receptor (hNpr1) antagonism - Pilot CMLD screen (AID 1347052; calls by dose curve;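 also: HEK293 cells with hNpr1 stimulated by hNppA peptide at 0.1 nM; cGMP level read as GloSensor luciferase luminescence after agonist stimulation; series mostly up to about 9.2 µM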)
Atrial natriuretic peptide receptor 1 (Homo sapiens), sequence (P16066 whole entry, looked up): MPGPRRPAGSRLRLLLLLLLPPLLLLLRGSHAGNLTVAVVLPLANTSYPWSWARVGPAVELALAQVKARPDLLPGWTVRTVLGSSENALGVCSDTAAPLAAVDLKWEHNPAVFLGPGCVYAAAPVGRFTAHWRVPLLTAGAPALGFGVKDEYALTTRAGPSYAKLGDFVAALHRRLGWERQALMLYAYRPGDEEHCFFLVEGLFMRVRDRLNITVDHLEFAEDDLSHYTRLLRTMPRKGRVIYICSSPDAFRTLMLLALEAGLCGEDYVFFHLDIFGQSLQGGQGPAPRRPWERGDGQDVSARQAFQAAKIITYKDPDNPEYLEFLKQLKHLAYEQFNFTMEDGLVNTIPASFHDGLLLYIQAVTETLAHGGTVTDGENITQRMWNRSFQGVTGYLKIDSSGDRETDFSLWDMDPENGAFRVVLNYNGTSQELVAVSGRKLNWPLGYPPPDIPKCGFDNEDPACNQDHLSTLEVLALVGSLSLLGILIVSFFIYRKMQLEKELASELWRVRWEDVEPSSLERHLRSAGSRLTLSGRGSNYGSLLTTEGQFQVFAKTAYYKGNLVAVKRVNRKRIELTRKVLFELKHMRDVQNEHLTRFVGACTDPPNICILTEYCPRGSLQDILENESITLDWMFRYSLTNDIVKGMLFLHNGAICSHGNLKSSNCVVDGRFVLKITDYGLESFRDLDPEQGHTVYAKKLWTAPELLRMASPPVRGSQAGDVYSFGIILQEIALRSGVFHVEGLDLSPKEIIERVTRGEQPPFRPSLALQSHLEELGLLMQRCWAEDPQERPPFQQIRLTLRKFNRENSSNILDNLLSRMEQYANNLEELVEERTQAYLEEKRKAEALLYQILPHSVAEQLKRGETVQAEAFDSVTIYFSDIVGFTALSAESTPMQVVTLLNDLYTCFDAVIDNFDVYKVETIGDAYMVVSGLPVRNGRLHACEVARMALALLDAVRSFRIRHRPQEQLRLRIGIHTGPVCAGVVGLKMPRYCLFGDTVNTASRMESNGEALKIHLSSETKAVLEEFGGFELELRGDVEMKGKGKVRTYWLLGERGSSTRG

[4] = qHTS for Inhibitors of Plasmodium falciparum (GB4) proliferation (AID 504315); also: nearly all actives have a fitted effect of over 50% in size; also: potency is read from the fitted curve at half-maximal effect
How it was run: as §1

[5] = qHTS for Inhibitors of Plasmodium falciparum (7G8) proliferation (AID 504316); also: nearly all actives have a fitted effect of over 65% in size; also: potency is read from the fitted curve at half-maximal effect
How it was run: as §1

[6] = qHTS for Inhibitors of Plasmodium falciparum (HB3) proliferation (AID 504318); also: nearly all actives have a fitted effect of over 60% in size; also: potency is read from the fitted curve at half-maximal effect
How it was run: as §1

COc1ccc2c(c1)O[C@@H](c1ccc3c(c1)OCO3)[C@H](OC(=O)Nc1ccc(C)c(Br)c1)C2=O
Potency [1]: inactive
Potency [2]: inactive
Potency [3]: inactive

C[C@@H]1CC[C@H]2C(=O)O[C@H](COc3ccc(C(C)(C)C)cc3)CN2[C@@H]1c1ccc(Br)cc1
Potency [4]: inactive
Potency [5]: inactive
Potency [6]: inactive
Potency [3]: inactive

COC(=O)N[C@@H](c1ccc2ccccc2c1)C(C(C)=O)C(=O)OC (some centres not stated)
Potency [4]: inactive
Potency [5]: inactive
Potency [6]: inactive
Potency [3]: inactive

Cc1ccccc1Nc1oc(-c2ccccc2)nc1C=Cc1ccccc1
Potency [1]: inactive
Potency [2]: inactive
Potency [3]: inactive

COC(=O)C1=C(C(=O)OC)[C@@H]2N(C)c3ccc(OC)cc3[C@@]23C[C@@H](C(=O)OC)N(C(=O)NC(C)(C)C)C3=N1
Potency [4]: 1.9 µM (active)
Potency [3]: inactive

CCCCCCCC1=Cc2ccc(F)cc2C(C(C(=O)OC)C(=O)OC)N1C(=O)OC (configuration not stated)
activity, negative = inhibition [1]: -0.0199% [at 1.12 µM]
Potency [2]: inactive
Potency [3]: inactive

COC(=O)C1=C(C)N(Cc2ccccc2)C(=NCC2CC2)NC1c1ccccc1 (configuration not stated)
Potency [4]: 1.69 µM (active)
Potency [3]: inactive

Cc1ccccc1Nc1oc(-c2ccccc2)nc1-c1ccccc1
Potency [4]: 1.9 µM (active)
Potency [5]: 1.69 µM (active)
Potency [6]: 1.69 µM (active)
Potency [3]: inactive

COc1ccc([C@]23Cc4ccccc4[C@H](O2)c2c(c4ccc(OC)cc4oc2=O)O3)cc1
Potency [4]: 1.9 µM (active)
Potency [5]: 1.69 µM (active)
Potency [3]: inactive

C=CC[C@@H]1C=C[C@@H](Oc2ccc(OC)cc2)[C@H](CO)O1
Potency [4]: 1.51 µM (active)
Potency [3]: inactive

COc1ccc2c3c(c(=O)oc2c1)[C@H]1O[C@](c2ccsc2)(Cc2ccccc21)O3
Potency [4]: 1.69 µM (active)
Potency [3]: inactive

CC12C=C(C=Cc3ccc(C(F)(F)F)cc3)C(C)(C1)C(c1ccc(C(F)(F)F)cc1)CC2=O (configuration not stated)
Potency [1]: inactive
Potency [2]: inactive
Potency [3]: inactive

CCc1cc2c(nc1CC)CCN(CCC(C)=NO[C@@H](C)CN1CCCc3nc(C)c(C)cc31)C2
Potency [4]: inactive
Potency [3]: inactive

COCOc1ccc(Br)cc1C(=O)[C@@H]1O[C@@H]1c1cccc(OC)c1
Potency [4]: inactive
Potency [3]: inactive

O=C1C2=C(C(=O)c3ccccc31)[C@H]1O[C@](CCCCN3C(=O)c4ccccc4C3=O)(Cc3c1ccc1ccccc31)O2
Potency [4]: 1.69 µM (active)
Potency [5]: 0.953 µM (active)
Potency [6]: 0.757 µM (active)
Potency [3]: inactive

COC(=O)N[C@@H](C=Cc1ccccc1)C(C(=O)OC)=C(C)NCc1ccccc1
Potency [4]: 1.69 µM (active)
Potency [3]: inactive

O=S(=O)(CCc1ccccc1)c1nnnn1C1CCCCC1
Potency [4]: inactive
Potency [3]: inactive

COc1ccc2c(c1)[C@@]1(OCCC=C[C@@H]1C)C(=O)N2Cc1ccc(F)cc1
Potency [1]: inactive
Potency [2]: inactive
Potency [3]: inactive

CCOC(=O)NN=C1C[C@@H](O)[C@@H](O)[C@@H]2[C@H]3C(=O)N(C4CCCCC4)C(=O)[C@@H]3CC[C@H]12
Potency [4]: inactive
Potency [3]: inactive

CC(C)=CCCC(C)=CCN1C(=O)[C@]2(OCCC=C[C@H]2C)c2ccccc21
Potency [1]: inactive
Potency [2]: inactive
Potency [3]: inactive

CC12C=C(C=CCCc3ccco3)C(C)(C1)[C@H](CCc1ccco1)CC2=O (some centres not stated)
Potency [4]: inactive
Potency [3]: inactive
